Experimental data taken from PubChem BioAssay AID463173 (ICCB-Longwood Screening Facility, Harvard Medical School, 2010).
In all, about 52,000 compounds went through this assay and about 4,300 (8.3%) were called active. The entries come from a sample that favours actives as a whole. A number with no mark means an inactive call. Cut-off read from the data, not from the text of the source: active = survival mostly below about 52% (no sharp cut-off); inactive = mostly above about 56%.

Test system: DeltatarO mutant
Assay: growth inhibition of S. aureus wild type versus tarO mutant, primary screen, teichoic acid synthesis inhibitors, RN4220, OD600 (AID 463173)
Settings: OD600, 18 h, active compounds read low, screened at 18.75 µg/mL (by protocol)

Structure (SMILES)	survival
O=C(CN1CCCN(Cc2ccccc2Cl)S1(=O)=O)NCc1ccccc1	94%
COc1ccc(N2CCN(C(=O)c3cc4sccc4n3Cc3ccccc3)CC2)cc1	92%
O=C(Nc1ccc(F)c(Cl)c1)N1CC=C(c2c[nH]c3ccccc23)CC1	77%
Cc1ccc(CN(Cc2ccco2)C(=O)c2oc3c(C)c(C)ccc3c2C)cc1	50%
COc1cc(NC(=O)CSc2nc(-c3ccc(C(C)C)cc3)no2)cc(OC)c1	91%
CCc1ccccc1N1CC(c2nc3ccccc3n2Cc2cccc(C)c2)CC1=O (stereo not given)	66%
c1ccc2c(c1)ncn2CCn1cnc2ccccc21	100%
CCc1nn2c(=O)cc(COC(=O)c3ccc4c(c3)OCO4)nc2s1	76%
CCc1ccc(NC(=O)CSc2nc3nccnc3c(=O)n2CCc2c[nH]c3ccccc23)cc1	88%
CCCOc1ccc(-c2nc(SCC(=O)c3ccc(Cl)cc3)n[nH]2)cc1	187%
COc1cc(-c2nc(-c3ccccc3)c(-c3ccc(Br)cc3)[nH]2)cc(OC)c1O	0% (active)
O=C(CN(CC1CCCO1)S(=O)(=O)c1ccc(S(=O)(=O)N2CCOCC2)cc1)Nc1ccccc1 (stereo not given)	89%
COc1ccc(-c2nnc(Nc3ccc(OC)c(C(N)=O)c3)c3ccccc23)cc1	41% (active)
Cc1ccc(C)n1-c1nnc(N2CCCC(C(=O)NCc3ccc(F)cc3)C2)s1 (stereo not given)	93%
Cc1cccc(CNS(=O)(=O)c2ccc(-c3cnc(C4CC4)o3)cc2)c1	52% (active)
Cn1c(=O)c(C(=O)NCCN2CCNCC2)c(O)c2ccccc21	68%
CCS(=O)(=O)c1nnnn1-c1ccccc1	9% (active)
O=C(Cc1ccccc1)Nc1sc2c(c1C(=O)Nc1ccccc1)CCCCC2	50%
COc1ccccc1Nc1c2c(nc3ccc(NC(=O)c4cccc(F)c4)cc13)CCCC2	70%
CN(C(=O)CSc1nc2ccc(NC(=O)c3ccccc3F)cc2s1)c1ccccc1	103%
Cc1cc(N2CCC(C)CC2)nc2ccc(NC(=O)CCC(=O)N3CCN(c4ccccc4F)CC3)cc12	52%
Cc1ccc2c(c1C)NC(C(=O)O)C1CC=CC21 (stereo not given)	85%
Cc1ccc(NC(=O)CN2C(=O)C(C)(C)c3cc(S(=O)(=O)N4CCCCC4)ccc32)c(Br)c1	67%
COc1ccc(CC(=O)Nc2nc3c(s2)CCCC3)cc1	95%

Structure (SMILES)	survival
O=C(CSc1oc(-c2ccco2)nc1S(=O)(=O)c1ccc(Br)cc1)c1ccccc1	47% (active)
C=Cc1ccc(Cn2c(C(=O)O)c(CNCc3ccccc3)c3ccc(C)cc32)cc1	120%
C=C(C)c1cccc(C(C)(C)NC(=O)N(C)C2CCN(C)CC2)c1	82%
Cc1cc(NC(=O)CSc2nc(-c3ccccc3C)nc3c2c(=O)n(C)c(=O)n3C)no1	67%
O=C(c1cccs1)c1cn(CCOc2ccc(Cl)cc2)c2ccccc12	156%
COc1cccc(-c2cc(C(=O)Nc3cc(C)nn3-c3ccccc3)no2)c1	74%
COc1ccccc1-c1cc(C(=O)Nc2sc3c(c2C#N)CCCC3)no1	130%
O=C(CSc1nc(-c2ccccc2)[nH]c1-c1ccccc1)Nc1ccc2c(c1)OCO2	67%
COc1ccc(OC)c(S(=O)(=O)Nc2cccc(-c3ccc(N4CCCCC4)nn3)c2)c1	83%
COc1cc(CNC(=O)c2cnc3c(-c4cccc(C)c4)c(C)nn3c2C)cc(OC)c1OC	68%
Cc1ccc(S(=O)(=O)c2nc(-c3cccs3)oc2SC(C)C)cc1	66%
CC(C)CC(=O)N1c2nc(C(C)C)nn2C2(CCCCC2)[C@@H]2CCCC[C@@H]21	79%
O=C(Nc1ccc(-c2nc3cc(NC(=O)c4ccccc4Cl)ccc3o2)cc1)c1ccccc1Cl	83%
Cc1c(NC(=O)c2cc(-c3ccc(F)cc3)on2)c(=O)n(-c2ccccc2)n1C	72%
CCC(Oc1ccccc1)C(=O)Nc1cccc(OCc2cc(=O)n3cccc(C)c3n2)c1 (stereo not given)	128%
Cc1ccc(C(=O)Nc2ccccc2)cc1S(=O)(=O)Nc1ccccc1	46% (active)
Cc1nc2c(C(=O)N(C)Cc3ccccc3)c[nH]n2c(=O)c1Cc1ccc(Cl)cc1	88%
COc1ccc(O)c(C2Nc3ccccc3-n3c(-c4ccccc4)c4c(=O)n(C)c(=O)n(C)c4c32)c1 (stereo not given)	3% (active)
COc1ccc(CCn2c3c(c(=O)[nH]c2=O)C(NC(=O)c2ccc(C(C)(C)C)cc2)(C(F)(F)F)C(=O)N3)cc1OC (stereo not given)	91%
O=C(CSc1ncc2c(n1)-c1ccc(Cl)cc1N(Cc1ccccc1)S2(=O)=O)Nc1ccc(F)c(F)c1	131%
O=C1C=C(N2CCCCC2)C2(CCCCC2)O1	106%
Cc1ccc(Cn2c(=O)n(-c3ccccc3)c(=O)c3ccc(C(=O)NCc4ccco4)cc32)cc1	75%
CCOc1ccc(NC(=O)N(Cc2c[nH]c3ccccc23)C2CCCCC2)cc1	74%
CCOc1ccc(S(=O)(=O)Nc2ccc(OC)c(Cl)c2)c2cccnc12	70%

Structure (SMILES)	survival
CCCCc1ccc(NC(=O)CSc2nc3ccccc3nc2N2CCCCC2)cc1	30% (active)
CC(=O)N1CCc2c(sc(NC(=O)CSc3ccc(F)cc3)c2-c2nc3ccccc3s2)C1	108%
CCc1ccc(C2c3c(n[nH]c3C)C(=O)N2c2ccc(C)cc2)cc1 (stereo not given)	8% (active)
COc1ccc(NC(=O)CCn2nc(-c3ccccc3OC)c3c(C)cc(C)nc32)cc1	70%
COc1ccc(CCNC(=O)c2cc(-c3ccccc3)nc3ccccc23)cc1OC	58%
Cc1cc2oc(C(=O)Nc3ccc(S(=O)(=O)N4CCC(C)CC4)cc3)cc(=O)c2cc1C	72%
Cc1csc(=Nc2ccccc2)n1-c1ccccc1	81%
O=C(NC1CCCCC1)c1ccc(CSc2nc3cccnc3n2Cc2cccc(F)c2)cc1	83%
O=C(NCC(c1ccco1)S(=O)(=O)c1ccc(Cl)cc1)c1ccc(C(F)(F)F)cc1 (stereo not given)	17% (active)
Cc1ccc(-n2c(CCC(=O)O)ccc2-c2cccs2)cc1Cl	86%
O=C(CCC1N=C2c3ccccc3N=C(SCC(=O)Nc3ccc(F)cc3)N2C1=O)NCc1cccs1 (stereo not given)	87%
COc1ccc(CN(Cc2ccco2)C(=O)c2cc3ccccc3oc2=O)c(OC)c1	40% (active)
COc1cccc(NC(=O)C(Cc2ccccc2)NS(=O)(=O)c2ccc3c(c2)c(=O)n(C)c(=O)n3C)c1 (stereo not given)	79%
O=C(Nc1cccc(-c2nc3ccccc3o2)c1)c1cccc2c(Cl)cccc12	46%
Cc1nn(C)c2c1c(C(F)(F)F)cc(=O)n2CC(=O)NCc1ccccc1Cl	80%
CCc1c(C)nc2nc(-c3ccccc3)nn2c1NCc1ccc(C)cc1	-4% (active)
Cc1ccc(C)c(CN2C(=O)c3ccccc3Sc3ccc(C(=O)NCc4ccco4)cc32)c1	17% (active)
CCC(=O)N1c2ccccc2CC1C(=O)NCCN1CCN(c2cccc(Cl)c2)CC1 (stereo not given)	87%
CCC1CN(C(=O)NCc2ccc(C)cc2)c2cc(C)ccc2O1 (stereo not given)	54%
Cc1ccc(N2CC(NC(=O)Cc3cccs3)CC2=O)cc1 (stereo not given)	8% (active)
COc1ccc(-c2nc(CS(=O)(=O)CC(=O)NCc3ccccc3Br)c(C)o2)cc1	41% (active)
COc1ccc(-n2c(=O)c3c4c(sc3n(Cc3ccccc3)c2=O)CN(C(C)=O)CC4)cc1OC	67%
CCS(=O)(=O)N1CCc2cc(C(=O)NCc3ccccc3)ccc21	68%
CCOC(=O)c1cccc(NC(=O)c2ccc3c(c2)nnn3CC)c1	66%

Structure (SMILES)	survival
CCc1ccc(-n2c(=O)c3c(C)c(C(=O)N(C)C)sc3n(Cc3cccc(C)c3)c2=O)cc1	99%
COc1ccc(-c2cc(C(=O)Nc3c(C)n(C)n(-c4ccccc4)c3=O)no2)cc1OC	59%
CC(=O)Nc1c(C(=O)Nc2ccccc2F)oc2ccccc12	119%
CCCn1c2ccccc2c2cnn(CC(=O)NC(CCSC)C(=O)OC)c(=O)c21 (stereo not given)	124%
CCOC(=O)c1ccc2c(c1)sc1nc(-c3ccc(OCC)cc3)cn12	44% (active)
COc1ccc(-c2nc3nc(C)cc(Nc4ccc(C(C)=O)cc4)n3n2)cc1	54%
COc1ccc(N(CC(=O)Nc2cccc(C(C)=O)c2)S(=O)(=O)c2ccccc2)c(OC)c1	48% (active)
CCN(CC)C(=O)c1sc2c(c1C)c(=O)n(-c1ccc(C)c(C)c1)c(=O)n2Cc1cc(=O)n2ccccc2n1	84%
CC(=O)Nc1cc(-c2ccccc2)nn1Cc1cccc(Cl)c1	57%
Cc1cccc(C(=O)NC2(C(F)(F)F)N=C(c3ccccc3)N(C3CCCCC3)C2=O)c1 (stereo not given)	68%
Cc1ccc(C(=O)c2oc3ccccc3c2NC(=O)COc2ccc(Cl)c(C)c2)cc1	90%
CC(=O)N1CCCC1c1nc2ccccc2n1Cc1cc(C)ccc1C (stereo not given)	106%
Cc1ccc(NC(=O)c2nc(S(C)(=O)=O)ncc2N(Cc2ccco2)Cc2cccs2)cc1C	40% (active)
COc1ccc(CCNC(=O)CCCn2c(=O)c3ccccc3n(Cc3cccc(Cl)c3)c2=O)cc1OC	72%
Cn1c(SCC(=O)N2c3ccccc3Sc3ccccc32)nnc1-c1ccco1	77%
COc1ccccc1Cn1c(CNS(=O)(=O)c2ccc(CC(C)C)cc2)nc2cccnc21	95%
COc1ccc(N2CC(NC(=O)c3cccs3)CC2=O)cc1 (stereo not given)	89%
Cc1cc(C)cc(-n2c(SCC(N)=O)nc3c(oc4ccccc43)c2=O)c1	97%
Cc1cc(NC(c2nnc(-c3ccccc3)o2)c2ccccc2F)ccc1Br (stereo not given)	40%
COCc1nc2ccccc2n1CCOc1cccc(C)c1	39% (active)
COCCn1c(C)cc(O)c(C(c2cccc(F)c2)N2CCN(c3ccccc3)CC2)c1=O (stereo not given)	93%
CCOC(=O)c1c(S(=O)(=O)NCC(=O)Nc2ccc(C)c(Cl)c2)c(C)n(C)c1C	61%
CCCOc1ccc(CNC(=O)c2oc3ccc4c(c3c2C)C(=O)CC(C)(CC)O4)cc1 (stereo not given)	68%
